This is part of a sample that, as a whole, favours compounds with a hit. Of some 83,000 tested, about 20% had one in any assay.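 96-well plates, one dose, 48 hours. Percent growth reported; active if below 10.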 Unmarked numbers belong to inactive results. Calls of active or inactive are those of the source.

Results on 31 compounds are retold here after PubChem BioAssay (NCI).

The test system of this assay is NCI-H522 lung. Description: NCI-60 one-dose screen, 48 h (100 = growth as untreated, 0 = no growth, -100 = all killed). The following applies: 10 µM unless noted.
For the compound `COc1cc2c(=O)n(C3CCCCCCC3)c3c4cc[nH]c4ncc3c2cc1OC`, the growth was 48.8%.
Next, `C1CCC([PH+](C2CCCCC2)C2CCCCC2[PH+](C2CCCCC2)C2CCCCC2)CC1.[Au].[CH-]1CCCCC1CC1CCCC[N-]1` (stereo unspecified): -40.7% (active); `CCCCN1CCCC[C@@H]1C(=O)N[C@H](C(=O)N(C)[C@H](C[C@@H](OC(C)=O)c1nc(C(=O)NC2CCC(C(=O)OC)CC2)cs1)C(C)C)C(C)C` (stereo partly specified): -11.8% (active).
For the compound `CS(=O)(=O)CCN1CC2CCCC(C2)C1`, the growth was 97.9%.
Consider `COC(=O)[C@@H](C)C[C@H](Cc1ccccc1)NC(=O)c1nc([C@@H](C[C@H](C(C)C)N(C)C(=O)[C@@H](NC(=O)[C@H]2CCCCN2C)C(C)C)OC(C)=O)sc1C(C)C`, for which the growth was -9.43% (active).
On to `C=CC[Se]C(=O)c1ccccc1OC(C)=O`, for which the growth was 47.1%.
The figure for `CC(C)[C@@H]1NC(=O)[C@]2(C)CSC(=N2)c2csc(n2)CNC(=O)C[C@@H](/C=C/CCS)OC1=O` is -25.2% (active); for `Clc1cccc(Cl)c1Cl` it is 65.1%; for `O=C(CC1(O)C(=O)Nc2ccc(Cl)cc21)c1ccc(C(=O)NCC2CCC3(CC2)OOC2(CCCCC2)OO3)cc1` (stereo unspecified) it is -1.69% (active).
`COc1ccc(C(O)(C(=O)O)c2ccc(OC)cc2)cc1`: the growth is 62%.
With `CCn1c2ccccc2c2cc(C(=O)c3ccc(C)c4ccccc34)ccc21`, the growth is 0.105% (active).
Next, `COC(=O)[C@]12CCC(C)(C)C[C@H]1[C@H]1C(=O)C[C@@H]3[C@@]4(C)C[C@@]5(CC(C)(C)[C@@H]4CC[C@@]3(C)[C@]1(C)CC2)OO[C@@](C)(C(F)(F)F)O5`: 76.7%; `CC[C@]12C=CCN3CC[C@@]4(c5ccc(OC)cc5N(C)[C@H]4[C@@](O)(C(=O)OC)[C@@H]1OC(=O)CCCC[P+](c1ccccc1)(c1ccccc1)c1ccccc1)[C@@H]32`: -5.5% (active).
For `CCCCCCCCOC(=O)CCN1CC1`, the growth is 121%.
Take `CC1[C@H](C)OC(=O)CC(O)CC(O)CC(O)CCC(O)C(O)C[C@]2(O)CC(O)C(C(=O)O)C(CC(OC3O[C@H](C)[C@@H](O)[C@H](N)[C@@H]3O)/C=C/C=C/C=C/C=C/CC/C=C/C=C/[C@H](C)[C@H]1O)O2` (stereo partly specified): the growth was 114%.
The figure for `c1cc2c(c3c1CCNC3)OCO2` is 75.6%.
As for `Cc1ccc(N2COOC3(OOC2)C2CC4CC(C2)CC3C4)cc1`, the growth is 92.5%.
Next, `O=C(CC1(O)C(=O)N(Cc2ccccc2)c2ccc(Br)cc21)c1ccc(C(=O)NCC2CCC3(CC2)OOC2(CCCCC2)OO3)cc1` (stereo unspecified): 2.53% (active).
As to `C[C@@H]1C[C@@]2(C)[C@@H](CC[C@@H]3[C@@H]2CC[C@]2(C)C(=O)CC[C@@H]32)CC1=O`, the growth is 91.9%.
On to `CCN(CC)c1ccc2c(c1)OC(N)=C(C#N)C2c1cc(OC)c2c(c1)OCO2` (stereo unspecified), for which the growth was -41.7% (active).
With `O=P(Oc1ccc(Cl)cc1)(N1CC1)N1CC1`, the growth was 66.8%.
Next, `O=[N+]([O-])c1cc(I)cc([N+](=O)[O-])c1`: 85.5%; `CC(=O)O[C@H](C[C@H](C(C)C)N(C)C(=O)[C@@H](NC(=O)[C@H]1CCCCN1C)C(C)(C)C)c1nc(C(=O)N[C@@H](Cc2ccccc2)C[C@H](C)C(=O)O)cs1`: -24.7% (active).
The figure for `CC[C@H](C)[C@H](NC(=O)[C@H]1CCCCN1C)C(=O)N(C)[C@H](C[C@@H](O)c1nc(C(=O)N[C@@H](Cc2ccccc2)C[C@H](C)C(=O)O)cs1)C(C)C` is -18% (active); for `CN1CCC(O)(c2ccc(F)cc2)C(C(=O)c2ccc(F)cc2)C1` (stereo unspecified) it is 78.9%; for `O=C1NC(=O)C(=Cc2cccn2CCCCCn2c3ccccc3c(=O)c3ccccc32)C(=O)N1` it is 90.5%.
The figure for `COC(=O)[C@@H](C[C@H](Cc1ccccc1)NC(=O)c1csc([C@@H](C[C@H](C(C)C)N(C)C(=O)[C@@H](NC(=O)[C@H]2CCCCN2C)C(C)C)OC(C)=O)n1)NC(=O)OCc1ccccc1` is -45.5% [9.5 µM] (active); for `CN(C)CCCOc1ccc2c(c1)c(C(=O)C(=O)NCCO)cn2Cc1ccccc1` it is 99%.
Regarding `COc1cc(C=Nc2cc(Cl)cc(Cl)c2)ccc1N(CCCl)CCCl`, the growth is -84.3% (active).
The figure for `CCOC(=O)N[C@H]1CCc2c(Br)c(OC)c(OC)c(OC)c2-c2ccc(SC)c(=O)cc21` is 13.2%; for `C/C(CC(C)(C)N1CC1)=N\NC(=O)Nc1cccc2ccccc12` it is 48.7%.
